PubChem BioAssay (Tox21)
Inconclusive results are not listed. Calls of active or inactive are those of the source. Unless noted, calls follow the shape of the dose curve; as a rule, active = well fitted curve in the direction sought with a large enough effect in the repeat runs; inconclusive = weak or mixed curves; inactive = no such curve, though single readings can be large; an effect the other way counts as inactive or inconclusive.

Legend:
[1] = qHTS assay to identify small molecule agonists of the hypoxia (HIF-1) signaling pathway - cell viability counter screen (AID 1224844; calls by dose curve; also: nearly all actives have a fitted effect of over 50% in size)
Outline: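 Viability counter screen: HRE-bla ME-180 cells plated 5 hrs before compound addition, treated 17 hrs at 37C and 5% CO2, then CellTiter-Glo added after the FRET reporter read; luminescence after 30 min.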

[2] = qHTS assay to identify small molecule agonists of H2AX (AID 1224845; active = well fitted activation curve with a large enough effect in the signal ratio in the repeat runs, not every such curve was filed as active; the % refers to the signal ratio)
Outline: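 Wild-type CHO-K1 cells, plated overnight, exposed 3hr at 37C to 15 concentrations (0.76% DMSO final). Lysed, then HTRF anti-pH2AX (S139) cryptate and anti-H2AX-d2 antibodies, 24 hr room temperature; 665/620 nm emission read.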

[3] = qHTS assay to identify small molecule agonists of the hypoxia (HIF-1) signaling pathway (AID 1224846; active = well fitted activation curve with a large enough effect in the signal ratio in the repeat runs, not every such curve was filed as active; the % refers to the signal ratio)
Outline: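 Agonist mode reporter screen. ME-180 cells stably expressing bla under HRE control received test compounds in DMSO for 17 hrs (37C, 5% CO2), and beta-lactamase activity was then detected with the CCF4-AM FRET substrate.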

[4] = qHTS assay to identify small molecule agonists of H2AX - cell viability counter screen (AID 1224847; calls by dose curve; also: top concentration of the series differs between compounds; nearly all actives have a fitted effect of over 30% in size)
Outline: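 Compounds tested at 15 concentrations were incubated 3 hr at 37C with wild-type CHO-K1 cells; cellular ATP-based luminescence (CellTiter-Glo) indicated viability.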

[5] = qHTS assay to identify small molecule agonists of the estrogen related receptor (ERR) signaling pathway from Tox21 library (AID 1224849; calls by dose curve; also: nearly all actives have a fitted effect of over 15% in size); settings: ERR reporter cell line, ONE-Glo luciferase, 18 h
Outline: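 Quantitative HTS in agonist format: NTP ERR cell line, compounds transferred in DMSO after 6 h plating, 18 h incubation at 37 C, ONE-Glo luminescence endpoint.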

[6] = A CellTox Green Cytotoxicity Assay to monitor cytotoxicity in HEK293 cells - 0 hour (AID 1224869); also: nearly all actives have a fitted effect of over 50% in size
Outline: (§1)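 Dead-cell fluorescence measured kinetically: asymmetric cyanine dye, HEK293, 600 cells/well, 5 h settle, 23 nL cpd/DMSO, 37 C, reads 0–40 h every 8 h.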

[7] = qHTS RealTime-Glo MT Cell Viability Assay in HepG2 cells - 40 hour (AID 1224870); also: nearly all actives have a fitted effect of over 50% in size
Outline: (§2)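 HepG2 cells (600/well) mixed with RealTime-Glo MT reagent, settled 5 h at 37 C/5% CO2 before compound addition. Nonlytic NanoLuc luminescence from viable-cell prosubstrate reduction read repeatedly during 40 h treatment at 37 C.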

[8] = qHTS RealTime-Glo MT Cell Viability Assay in HepG2 cells - 8 hour (AID 1224873); also: nearly all actives have a fitted effect of over 55% in size
Outline: as §2

[9] = A CellTox Green Cytotoxicity Assay to monitor cytotoxicity in HEK293 cells - 24 hour (AID 1224875); also: nearly all actives have a fitted effect of over 45% in size
Outline: as §1

[10] = A CellTox Green Cytotoxicity Assay to monitor cytotoxicity in HepG2 cells - 16 hour (AID 1224876); also: nearly all actives have a fitted effect of over 45% in size
Outline: (§3)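 First, HepG2 cells (600/well) mixed with reagent were plated; second, after 5 h at 37 C they received compounds via pintool; third, fluorescence was measured at 0 h through 40 h at 8 h intervals.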

[11] = qHTS RealTime-Glo MT Cell Viability Assay in HepG2 cells - 32 hour (AID 1224877); also: nearly all actives have a fitted effect of over 55% in size
Outline: (§4)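 Tox21 10K library screened in qHTS format on HepG2 cells carrying RealTime-Glo reagents. Compounds were added after a 5 h preincubation, and the luminescent signal from continuous culture was measured repeatedly during 40 h treatment.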

[12] = A CellTox Green Cytotoxicity Assay to monitor cytotoxicity in HepG2 cells - 24 hour (AID 1224878); also: nearly all actives have a fitted effect of over 45% in size
Outline: as §3

[13] = A CellTox Green Cytotoxicity Assay to monitor cytotoxicity in HepG2 cells - 40 hour (AID 1224879); also: nearly all actives have a fitted effect of over 40% in size
Outline: as §3

[14] = qHTS RealTime-Glo MT Cell Viability Assay in HEK293 cells - 0 hour (AID 1224880); also: top concentration of the series differs between compounds; nearly all actives have a fitted effect of over 45% in size
Outline: (§5)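 600 HEK293 cells per well, dispensed already mixed with RealTime-Glo MT reagents. Compound dosing came 5 h later. The same wells were read for luminescence at 0, 8, 16, 24, 32 and 40 h of exposure at 37 C.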

[15] = qHTS assay to identify small molecule antagonists of the estrogen related receptor (ERR) signaling pathway from Tox21 library (AID 1224848); also: nearly all actives have a fitted effect of over 50% in size
Outline: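 Quantitative high-throughput format: ERR reporter cells (2,000/well) pre-incubated 6 h, treated 18 h at 37 C with compounds in DMSO alongside positive and negative controls, then read by ONE-Glo luminescence.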

[16] = qHTS RealTime-Glo MT Cell Viability Assay in HepG2 cells - 24 hour (AID 1224867); also: nearly all actives have a fitted effect of over 50% in size
Outline: as §4

[17] = qHTS RealTime-Glo MT Cell Viability Assay in HEK293 cells - 32 hour (AID 1224868)
Outline: (§6)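 Luminescence generated by NanoLuc from substrate produced by living HEK293 cells served as the viability signal. Each value reflects the reading at its stated time point during continuous 40 h compound exposure at 37 C.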

[18] = A CellTox Green Cytotoxicity Assay to monitor cytotoxicity in HEK293 cells - 40 hour (AID 1224871); also: nearly all actives have a fitted effect of over 45% in size
Outline: as §1

[19] = qHTS RealTime-Glo MT Cell Viability Assay in HEK293 cells - 16 hour (AID 1224872)
Outline: as §6

[20] = qHTS RealTime-Glo MT Cell Viability Assay in HEK293 cells - 40 hour (AID 1224874); settings: RealTime-Glo luminescence; max response: hits give low values; also: nearly all actives have a fitted effect of over 50% in size
Outline: as §5
% is scaled to controls: 0 for no effect and ±100 for the full control effect.

CC[N+](CC)(CC)CCOC(=O)C(C1CCCC1)C1CCCC1
inactive: Potency [1] | Potency [2] | Potency [3] | Potency [4] | activity change, positive = activation ([5]; at 42.5 µM (top of the series)) -21.2% | Potency [6] | Potency [7] | Potency [8] | Potency [9] | Potency [10] | Potency [11] | Potency [12] | Potency [13] | Potency [14]

CN(C)C(=O)COC(=O)Cc1ccc(OC(=O)c2ccc(N=C(N)N)cc2)cc1
inactive: Potency [1] | Potency [2] | Potency [3] | Potency [4] | Potency [15] | activity change, positive = activation ([5]; at 42.5 µM (top of the series)) -1.22% | Potency [16] | Potency [17] | Potency [6] | Potency [18] | Potency [19] | Potency [8] | max response [20] 5.33% | Potency [9] | Potency [10] | Potency [11] | Potency [12] | Potency [14]

CC(C)OC(=O)C(O)(CC(=O)O)CC(=O)O
inactive: Potency [1] | Potency [2] | Potency [3] | Potency [4] | Potency [15] | activity change, positive = activation ([5]; at 92.4 µM (top of the series)) 4.45% | Potency [16] | Potency [17] | Potency [6] | Potency [7] | Potency [18] | Potency [19] | max response [20] 1.68% | Potency [9] | Potency [10] | Potency [11] | Potency [12] | Potency [13] | Potency [14]

CC(C)(C)C1CCC(=O)CC1
inactive: Potency [1] | Potency [2] | Potency [3] | Potency [4] | Potency [15] | activity change, positive = activation ([5]; at 92.4 µM (top of the series)) -0.544% | Potency [16] | Potency [17] | Potency [6] | Potency [18] | Potency [19] | Potency [8] | max response [20] 0.275% | Potency [9] | Potency [10] | Potency [11] | Potency [12] | Potency [13] | Potency [14]

COc1cc(/C=C/c2ccccc2)oc(=O)c1
active: activity change, positive = activation ([5]; at 92.4 µM (top of the series)) 36.4%
inactive: Potency [1] | Potency [2] | Potency [3] | Potency [4] | Potency [15] | Potency [16] | Potency [6] | Potency [7] | Potency [18] | Potency [8] | Potency [10] | Potency [11] | Potency [12] | Potency [14]

O=C(O)c1cc(=O)c2ccccc2o1
inactive: Potency [1] | Potency [2] | Potency [3] | Potency [4] | Potency [15] | activity change, positive = activation ([5]; at 42.5 µM (top of the series)) -3.87% | Potency [16] | Potency [17] | Potency [6] | Potency [7] | Potency [18] | Potency [19] | Potency [8] | max response [20] 1.84% | Potency [9] | Potency [10] | Potency [11] | Potency [12] | Potency [13] | Potency [14]

CCC(=O)C(=O)CC
inactive: Potency [1] | Potency [2] | Potency [3] | Potency [4] | Potency [15] | activity change, positive = activation ([5]; at 92.4 µM (top of the series)) -15.7% | Potency [16] | Potency [6] | Potency [7] | Potency [18] | Potency [8] | Potency [9] | Potency [10] | Potency [11] | Potency [12] | Potency [13] | Potency [14]

OC[C@@H](O)[C@@H](O)CO
inactive: Potency [1] | Potency [2] | Potency [3] | Potency [4] | Potency [15] | activity change, positive = activation ([5]; at 92.4 µM (top of the series)) 4.53% | Potency [16] | Potency [17] | Potency [6] | Potency [18] | Potency [19] | Potency [8] | max response [20] 7.59% | Potency [9] | Potency [10] | Potency [11] | Potency [12] | Potency [14]

Cc1cccc(C)c1NC(=O)c1ccc(N)cc1
inactive: Potency [1] | Potency [2] | Potency [3] | Potency [4] | Potency [15] | activity change, positive = activation ([5]; at 42.5 µM (top of the series)) 5.09% | Potency [16] | Potency [17] | Potency [6] | Potency [7] | Potency [19] | Potency [8] | max response [20] -2.12% | Potency [9] | Potency [11] | Potency [12] | Potency [13] | Potency [14]

CCC(COC(=O)CCS)(COC(=O)CCS)COC(=O)CCS
inactive: Potency [1] | Potency [2] | Potency [3] | Potency [4] | Potency [15] | activity change, positive = activation ([5]; at 92.4 µM (top of the series)) 4.52% | Potency [16] | Potency [17] | Potency [6] | Potency [7] | Potency [18] | Potency [19] | Potency [8] | max response [20] 0.669% | Potency [9] | Potency [10] | Potency [11] | Potency [12] | Potency [13] | Potency [14]

FC(F)(F)c1cccc(Cl)c1
inactive: Potency [1] | Potency [2] | Potency [3] | Potency [4] | Potency [16] | Potency [17] | Potency [6] | Potency [7] | Potency [18] | Potency [19] | Potency [8] | max response [20] -5.72% | Potency [9] | Potency [10] | Potency [11] | Potency [12] | Potency [13]

Cc1cccc(C(=O)O)c1O
inactive: Potency [1] | Potency [2] | Potency [3] | Potency [4] | Potency [15] | activity change, positive = activation ([5]; at 42.5 µM (top of the series)) 0.112% | Potency [16] | Potency [17] | Potency [6] | Potency [7] | Potency [18] | Potency [19] | Potency [8] | max response [20] 6.77% | Potency [10] | Potency [11] | Potency [12] | Potency [13] | Potency [14]

OC[C@H]1O[C@H](O[C@H]2O[C@H](CO)[C@@H](O)[C@H](O)[C@H]2O)[C@H](O)[C@@H](O)[C@@H]1O
inactive: Potency [1] | Potency [2] | Potency [3] | Potency [4] | Potency [15] | activity change, positive = activation ([5]; at 92.4 µM (top of the series)) 8.53% | Potency [16] | Potency [17] | Potency [6] | Potency [7] | Potency [18] | Potency [19] | Potency [8] | max response [20] 25.1% | Potency [9] | Potency [11] | Potency [12] | Potency [14]
